Assay outcomes (PubChem)
RPL19A TOR yeast – alters RPL19A-GFP fluorescence in TOR pathway yeast screen; S. cerevisiae RPL19A-GFP strain, flow cytometry, 3 h; active compounds read low; percent response vs DMSO, % at 10 µM; 0.3% of 330,000 active; AID 2025;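 active means percent response vs DMSO below 50%; inconclusive means fewer than 70 events counted for the yeast strain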;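 further: median channel GFP fluorescence of the barcoded RPL19A-GFP strain; ratio of sample median GFP to plate DMSO average so 100% = DMSO; lower means less RPL19A-GFP as with rapamycin TOR inhibition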
CIT2 TOR yeast – modulators of TOR pathway CIT2-GFP in S. cerevisiae; GFP response vs DMSO, % at 10 µM; AID 2029; 0.065% of 320,000 active; S. cerevisiae CIT2-GFP strain, flow cytometry, 3 h; 100 means same as DMSO wells;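 active means GFP response relative to DMSO above a set limit, near the screen mean plus 3 SD, cut at about 150% in these data; inconclusive means Fewer than 70 cells measured for a yeast strain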;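 further: ratio of well median GFP fluorescence to mean of DMSO wells on the plate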
MEP2-GFP yeast – yeast TOR pathway MEP2-GFP modulation | S. cerevisiae MEP2-GFP strain, flow cytometry GFP, 3 h; 100% = DMSO control level | GFP response vs DMSO, % at 10 µM | 0.51% of 330,000 active;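 active means GFP response versus DMSO above a set limit, roughly screen mean plus 3 SD, cut at about 180% in these data; inconclusive means fewer than 70 cells counted for a yeast strain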;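 further: median GFP fluorescence of the barcode-gated MEP2-GFP cells per well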
LAP4-GFP MLPCN – alters LAP4-GFP fluorescence in TOR pathway yeast screen; S. cerevisiae LAP4-GFP multiplex, flow cytometry GFP, 3 h; median GFP as percent of DMSO wells; GFP response vs DMSO, % at 10 µM; 0.34% of 320,000 active; AID 2023;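 active means GFP response vs DMSO above a set limit, about the screen mean plus 3 SD, cut at about 150% in these data; inconclusive means under 70 cell events counted for the yeast strain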
AGP1 TOR yeast – alters AGP1-GFP fluorescence in TOR pathway yeast screen | S. cerevisiae AGP1-GFP multiplex flow cytometry, 3 h; GFP as percent of DMSO wells | 0.02% of 320,000 active | GFP response vs DMSO, % at 10 µM;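 active means GFP response relative to DMSO above a set limit, near screen average plus 3 SD, cut at about 150% in these data; inconclusive means fewer than 70 cells counted for the yeast strain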;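 further: median GFP channel fluorescence of the gated AGP1 strain per well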
VLA-4 inh – inhibition in a human VLA-4 binding assay; VLA-4 expressing cells, ligand binding flow cytometry; inhibition, % (about 7 µM as worked out from the volumes in the protocol); 0.2% of 330,000 active; AID 2557; in the data active means inhibition above about 50%
Target sequence (P13612 whole entry, looked up): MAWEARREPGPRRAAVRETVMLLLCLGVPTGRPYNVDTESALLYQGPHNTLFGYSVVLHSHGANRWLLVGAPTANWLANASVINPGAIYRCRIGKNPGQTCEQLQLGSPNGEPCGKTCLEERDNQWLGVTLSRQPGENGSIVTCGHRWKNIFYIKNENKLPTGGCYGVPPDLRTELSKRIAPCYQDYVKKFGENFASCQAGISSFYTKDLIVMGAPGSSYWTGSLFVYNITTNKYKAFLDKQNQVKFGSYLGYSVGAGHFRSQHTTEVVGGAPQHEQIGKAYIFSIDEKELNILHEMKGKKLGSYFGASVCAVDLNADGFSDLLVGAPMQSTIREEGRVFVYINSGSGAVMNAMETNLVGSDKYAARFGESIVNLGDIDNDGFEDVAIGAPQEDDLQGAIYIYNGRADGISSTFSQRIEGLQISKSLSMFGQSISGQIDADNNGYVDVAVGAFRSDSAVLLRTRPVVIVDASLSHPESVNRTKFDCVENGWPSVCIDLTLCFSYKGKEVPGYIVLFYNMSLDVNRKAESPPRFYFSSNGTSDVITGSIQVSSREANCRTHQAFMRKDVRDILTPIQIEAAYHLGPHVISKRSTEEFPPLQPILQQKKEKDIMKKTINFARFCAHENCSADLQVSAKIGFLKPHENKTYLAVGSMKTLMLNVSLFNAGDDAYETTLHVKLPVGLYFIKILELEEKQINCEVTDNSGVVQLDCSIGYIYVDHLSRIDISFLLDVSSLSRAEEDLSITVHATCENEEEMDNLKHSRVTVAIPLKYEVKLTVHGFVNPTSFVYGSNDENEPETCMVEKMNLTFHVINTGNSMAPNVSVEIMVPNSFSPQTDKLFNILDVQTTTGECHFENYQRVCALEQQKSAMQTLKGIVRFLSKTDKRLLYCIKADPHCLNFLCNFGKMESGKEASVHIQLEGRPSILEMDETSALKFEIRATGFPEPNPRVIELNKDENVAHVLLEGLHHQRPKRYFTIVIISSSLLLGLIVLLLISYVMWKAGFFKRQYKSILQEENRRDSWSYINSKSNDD
LAP4-GFP pick2 – reconfirmed LAP4-GFP TOR pathway modulator in yeast | shares compounds with LAP4-GFP MLPCN | S. cerevisiae LAP4-GFP strain, flow cytometry GFP, 3 h | GFP response vs DMSO, % at 10 µM | 20% of 590 active | AID 2621;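 active means GFP signal as percent of the solvent control above about 150%, meaning raised reporter expression, limit read from the data; inconclusive means fewer than 70 cells counted in the well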;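 further: ratio of well median GFP fluorescence to plate DMSO mean so 100% = DMSO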
MEP2 cherry2 – yeast MEP2-GFP modulation, second cherry pick | GFP response vs DMSO, % at 10 µM | S. cerevisiae MEP2-GFP strain, flow cytometry GFP, 3 h | shares compounds with LAP4-GFP MLPCN | 10% of 590 active;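 active means GFP signal above 150% of the solvent control wells, that is a rise of more than half; inconclusive means fewer than 70 yeast cells counted in the well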;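 further: median channel GFP fluorescence of all gated yeast cells per well; ratio of median GFP to plate DMSO average so 100% = DMSO level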
RPL19A-GFP pick2 – yeast RPL19A-GFP TOR reporter modulation, second cherry pick; shares compounds with LAP4-GFP MLPCN; S. cerevisiae RPL19A-GFP strain, flow cytometry GFP, 3 h; active compounds read low; 100% means same as DMSO wells; GFP response vs DMSO, % at 10 µM; 3% of 590 active; AID 2623;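 active means under 65% GFP response relative to DMSO; inconclusive means yeast strain with under 70 measured events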;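 further: median GFP channel fluorescence per well over the all cells gate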
CIT2 GFP CP2 – yeast CIT2-GFP TOR reporter modulation, second cherry pick | S. cerevisiae CIT2-GFP strain, flow cytometry GFP, 3 h; DMSO control wells read 100% | GFP response vs DMSO, % at 10 µM | 8% of 590 active | shares compounds with LAP4-GFP MLPCN;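 active means GFP response vs DMSO above about 150%, limit read from the data; inconclusive means fewer than 70 events counted for a yeast strain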;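 further: median green fluorescence per well over all gated yeast cells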
AGP1-GFP pick2 – second confirmation of modulators of TOR reporter AGP1-GFP in yeast; shares compounds with LAP4-GFP MLPCN; S. cerevisiae AGP1-GFP strain, flow cytometry GFP, 3 h; percent response vs DMSO, % at 10 µM; 590 tested, under 10 active; AID 2643;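 active means over 150 percent of DMSO response; inconclusive means yeast strain measured with under 70 events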;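 further: median GFP channel fluorescence over all cells without mother daughter split; sample median GFP divided by mean DMSO control so 100% equals DMSO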
Yeast autofluor – yeast s288c autofluorescence artifact, counter-screen | shares compounds with LAP4-GFP MLPCN | S. cerevisiae s288c, 520 nm autofluorescence, flow cytometry, 3 h; active compounds read high; zero means same as solvent-only cells | fluorescence change (kMESF span) at 33 µM | 610 tested, under 10 active;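 active means fluorescence span over the dose series, or activity score, above about 33, limit read from the data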
s288c autofl DR – yeast s288c autofluorescence artifact in dose response. shares compounds with LAP4-GFP MLPCN. S. cerevisiae s288c parental, compound autofluorescence, flow cytometry, 3 h. fluorescence change (span) at 33 µM. 110 tested, under 10 active. AID 488829;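 active means fluorescence change span, or the activity score built from it, above 25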
TORC1 bypass – wildtype yeast growth loss with TORC1 bypass cells unaffected. growth rating (0-3) at 30 µM. 120 tested, under 10 active. shares compounds with LAP4-GFP MLPCN. AID 504456. S. cerevisiae BY4741 spot growth rating, 48-72 h; active compounds read low;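 active means growth rating at most 1 for wild type yeast while the TORC1 bypass strain still grows fully, rated 3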
The depositor's hits bear a star; ? = inconclusive; . = no result shown; + = active, no number; [ ] = another dose, or the depositor's remark. Compounds with a hit are over-represented: about 1.1% of the library has one in this group of screens.

SMILES | RPL19A TOR yeast | CIT2 TOR yeast | MEP2-GFP yeast | LAP4-GFP MLPCN | AGP1 TOR yeast | VLA-4 inh | LAP4-GFP pick2 | MEP2 cherry2 | RPL19A-GFP pick2 | CIT2 GFP CP2 | AGP1-GFP pick2 | Yeast autofluor | others
Cc1cc(NC(=O)CSc2nnc(-c3ccncc3)n2-c2ccc(F)cc2)no1 | 63 | 91 | 135 | 98 | 75 | 4 | 100 | 103 | 100 | 97 | 97 | .
COc1ccc(NC(=O)CSc2nnnn2-c2ccccc2OC)c(OC)c1 | 102 | 106 | 103 | 98 | 108 | 3 | . | . | . | . | . | .
CC(C)Cn1c(=O)c(C(=O)Nc2ccncc2)c(O)c2ccccc21 | 48* | 59 | 93 | 103 | 48 | 6 | . | . | . | . | . | 2
Cc1ccc(N(CCC#N)C(=O)COC(=O)C2CCN(S(=O)(=O)c3ccc4c(c3)OCCO4)CC2)cc1 | 96 | 90 | 84 | 98 | 97 | -9 | . | . | . | . | . | .
COc1ccc(/C(C)=N/NC(=S)NCCc2ccccc2)c(O)c1 | 103 | 103 | 104 | 105 | 102 | -4 | . | . | . | . | . | .
COc1ccc(-n2nc(C(=O)NCC(=O)NCCc3ccc(OC)c(OC)c3)c3ccccc3c2=O)cc1Cl | 99 | 93 | 98 | 101 | 101 | -1 | . | . | . | . | . | .
O=C1CC(Cc2ccccc2)C(=O)N1CCc1ccc2c(c1)OCO2 (configuration not stated) | 97 | 94 | 95 | 106 | 90 | 5 | . | . | . | . | . | .
O=S(=O)(NCc1ccc(F)cc1)c1ccc(Br)cc1Br | 94 | 91 | 81 | 96 | 94 | 2 | . | . | . | . | . | .
C#CCOCCOCCOCCNc1nc(N2CCN(C(=O)CCCCCCCCCCNC(=O)[C@H](CCCCN)n3cc(CCO)nn3)CC2)nc(N2CCN(C(=O)CCCCCCCCCCNC(=O)[C@H](CCCN=C(N)N)n3cc(C[C@@H](C)CC)nn3)CC2)n1 | 71 | 75 | 100 | 201* | 89 | -9 | 123 | 175* | 90 | 108 | 112 | -0.2
Cc1ccc(S(=O)(=O)N(C)c2ccc(C(=O)Nc3ccccc3C(=O)N3CCOCC3)cc2)cc1 | 114 | 114 | 105 | 96 | 111 | 3 | . | . | . | . | . | .
CCC(C)NC(=O)CS(=O)Cc1nc(-c2cccc(C)c2)oc1C (configuration not stated) | 86 | 123 | 128 | 156* | 118 | 0 | 104 | 103 | 99 | 100 | 98 | .
CN(C)c1ccc(N=Cc2nc(-c3ccccc3)oc2OC(=O)c2ccccc2)cc1 | 102 | 108 | 105 | 98 | 98 | 14 | . | . | . | . | . | 0.61
CCCCOc1ccc(Cc2c(O)nc(SC)[nH]c2=O)cc1 | 103 | 102 | 111 | 100 | 108 | 2 | . | . | . | . | . | .
CC[C@]12CCCN3CCc4c(n(c5ccccc45)C(=O)C1)C32 (some centres not stated) | 82 | 84 | 93 | 167* | 89 | 36 | 98 | 101 | 98 | 95 | 96 | .
O=C1c2sc3nc4ccccc4n3c2C(=O)N1c1ccccc1Cl | 66 | 84 | 99 | 192* | 81 | 30 | 138 | 158* | 75 | 104 | 81 | 1.9
CC(=O)Oc1oc(-c2ccccc2)nc1C=Nc1ccc(N(C)C)cc1 | 101 | 94 | 98 | 110 | 102 | 4 | . | . | . | . | . | 0
C/C(=N\NC(=O)c1cccc(Br)c1)c1ccccn1 | 111 | 96 | 113 | 169* | 87 | 1 | . | . | . | . | . | 0.91 | s288c autofl DR=0.16;TORC1 bypass=3
O=S(=O)(c1ccc(Cl)nc1)N1CCc2ccccc21 | 97 | 90 | 93 | 118 | 101 | 2 | . | . | . | . | . | .
Cc1cc2oc(C(=O)Nc3c(C)n(C)n(-c4ccccc4)c3=O)c(C)c2cc1C | 98 | 92 | 101 | 108 | 98 | 16 | . | . | . | . | . | .
CC1CCN(C(=O)Cn2cnc3c2c(=O)n(C)c(=O)n3C)c2ccccc2S1 (configuration not stated) | 100 | 102 | 102 | 93 | 102 | 3 | . | . | . | . | . | .
O=C1OC(c2ccc(F)cc2)=C/C1=C\c1ccc([N+](=O)[O-])o1 | 136 | 217*[may fluoresce green] | 647*[may fluoresce green] | 291*[may fluoresce green] | 99 | -42 | 667* | + | 192 | 991* | 174* | .
Cc1cc(C=C2C(=O)c3ccccc3C2=O)c(C)n1-c1ccc(C(=O)O)cc1 | 90 | 99 | 96 | 104 | . | -6 | . | . | . | . | . | .
CC(C)NC(=O)CCCc1ccccc1 | 95 | 90 | 100 | 111 | 97 | 5 | . | . | . | . | . | .
COc1ccccc1-c1nc2s/c(=C\c3cccs3)c(=O)n2n1 | 94 | 79 | 102 | 180* | 80 | -4 | 126 | 108 | 104 | 110 | 95 | 0.4
O=C1N(c2ccccc2C(F)(F)F)O[C@@]1(c1ccccc1)C1CCCCC1 | 95 | 85 | 103 | 105 | 56 | 22 | 108 | 97 | 105 | 114 | 97 | 0
SMILES | RPL19A TOR yeast | CIT2 TOR yeast | MEP2-GFP yeast | LAP4-GFP MLPCN | AGP1 TOR yeast | VLA-4 inh | LAP4-GFP pick2 | MEP2 cherry2 | RPL19A-GFP pick2 | CIT2 GFP CP2 | AGP1-GFP pick2 | Yeast autofluor | others
O=C(NC(=S)NNC(=O)c1cnccn1)c1ccc(Cl)cc1 | 112 | 102 | 117 | 181* | 109 | 1 | . | . | . | . | . | 2
CC1=CC(=O)C(C(C)C)=C/C1=N/OS(=O)(=O)c1ccccc1 | 73 | 75 | 77 | 216* | 98 | 0 | . | . | . | . | . | 2.8
O=S(=O)(c1ccccc1)N(CC1CO1)c1cccc2ccccc12 (configuration not stated) | 105 | 108 | 101 | 85 | 101 | 11 | . | . | . | . | . | .
Cc1nc(N2CCCCC2)c2c(-c3cccs3)csc2n1 | 56 | 100 | 155 | 98 | 34 | 8 | 95 | 95 | 99 | 109 | 97 | .
Cc1ccc(-c2onc3ccc(C=O)cc23)cc1 | 93 | 86 | 89 | 109 | 88 | -5 | . | . | . | . | . | .
CNc1nc(N)c([N+](=O)[O-])c(NC2CCCCC2)n1 | 117 | 125 | 130 | 82 | 89 | 4 | . | . | . | . | . | . | s288c autofl DR=0.21;TORC1 bypass=3
